Measured values from PubChem BioAssay AID1159580 (chemical genetic matrix, 2015).
About 2,000 (36%) of roughly 5,500 compounds were called active. Not shown: some 18% with an inconclusive outcome. Cut-off read from the data, not from the text of the source: active = normalized growth mostly below about 0.91 (no sharp cut-off); inconclusive = no clear call, values can overlap the other calls; inactive = mostly above about 0.92. The list shows a part of the results.

Assay: chemical genetic growth profiling, strain panel (AID 1159580);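 note: tested at 20 µM; growth read once vehicle control cultures reached saturation at 30 °C; 1 = growth at the plate median or of vehicle wells; lower values mean less growth of the strain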
Details: growth OD

Measured: normalized growth

OC[C@@H](O)[C@@H](O[C@@H]1O[C@H](CO)[C@@H](O)[C@H](O)[C@H]1O)[C@H](O)[C@@H](O)CO
inactive: S. cerevisiae deletion strains, locus YJR075W, strain HOC1, active compounds read low 1.01 | S. cerevisiae deletion strains, locus YKL009W, strain mrt4, active compounds read low 1.02 | S. cerevisiae deletion strains, locus YKL068W, active compounds read low 0.999 | S. cerevisiae deletion strains, locus YKL085W, strain MDH1 (second series), active compounds read low 0.998 | S. cerevisiae deletion strains, locus YKL085W, strain MDH1, active compounds read low 0.998 | S. cerevisiae deletion strains, locus YKL160W, strain elf1, active compounds read low 1.02 | S. cerevisiae deletion strains, locus YKL190W, strain CNB1, active compounds read low 1 | S. cerevisiae deletion strains, locus YKR001C, strain vps1, active compounds read low 1.02 | S. cerevisiae deletion strains, locus YKR026C, strain gcn3, active compounds read low 0.991 | S. cerevisiae deletion strains, locus YKR091W, strain srl3, active compounds read low 0.996 | S. cerevisiae deletion strains, locus YLL001W, strain dnm1, active compounds read low 1.01 | S. cerevisiae deletion strains, locus YLL026W, active compounds read low 0.994 | S. cerevisiae deletion strains, locus YLL041C, strain sdh2, active compounds read low 0.989 | S. cerevisiae deletion strains, locus YLR027C, strain aat2, active compounds read low 0.997 | S. cerevisiae deletion strains, locus YLR039C, strain RIC1, active compounds read low 1.06 | S. cerevisiae deletion strains, locus YLR058C, strain SHM2, active compounds read low 1.01 | S. cerevisiae deletion strains, locus YLR102C, strain apc9, active compounds read low 1.01 | S. cerevisiae deletion strains, locus YLR113W, strain HOG1, active compounds read low 0.99 | S. cerevisiae deletion strains, locus YLR221C, strain rsa3, active compounds read low 1.04 | S. cerevisiae deletion strains, locus YLR258W, strain gsy2, active compounds read low 1 | S. cerevisiae deletion strains, locus YLR262C, strain YPT6 (second series), active compounds read low 1.01 | S. cerevisiae deletion strains, locus YLR262C, strain YPT6, active compounds read low 1.05 | S. cerevisiae deletion strains, locus YLR268W, strain sec22, active compounds read low 0.999 | S. cerevisiae deletion strains, locus YLR320W, strain mms22, active compounds read low 1.04 | S. cerevisiae deletion strains, locus YLR330W, strain CHS5, active compounds read low 1.01 | S. cerevisiae deletion strains, locus YLR342W, strain FKS1 (second series), active compounds read low 1.12 | S. cerevisiae deletion strains, locus YLR342W, strain FKS1, active compounds read low 0.974 | S. cerevisiae deletion strains, locus YLR357W, strain rsc2, active compounds read low 0.958 | S. cerevisiae deletion strains, locus YLR370C, strain arc18, active compounds read low 0.996 | S. cerevisiae deletion strains, locus YLR371W, strain rom2, active compounds read low 1.01 | S. cerevisiae deletion strains, locus YLR384C, strain iki3, active compounds read low 0.999 | S. cerevisiae deletion strains, locus YLR418C, strain cdc73, active compounds read low 0.974 | S. cerevisiae deletion strains, locus YML016C, strain PPZ1, active compounds read low 1.01 | S. cerevisiae deletion strains, locus YML032C, strain rad52, active compounds read low 1.05 | S. cerevisiae deletion strains, locus YML120C, strain ndi1, active compounds read low 0.985 | S. cerevisiae deletion strains, locus YML124C, strain tub3, active compounds read low 1.01 | S. cerevisiae deletion strains, locus YMR058W, strain fet3, active compounds read low 0.99 | S. cerevisiae deletion strains, locus YMR078C, strain ctf18, active compounds read low 1.02 | S. cerevisiae deletion strains, locus YMR125W, strain sto1, active compounds read low 0.938 | S. cerevisiae deletion strains, locus YMR129W, active compounds read low 0.992 | S. cerevisiae deletion strains, locus YMR205C, strain PFK2, active compounds read low 1.03 | S. cerevisiae deletion strains, locus YMR223W, strain ubp8, active compounds read low 1.06 | S. cerevisiae deletion strains, locus YMR231W, strain pep5, active compounds read low 0.983 | S. cerevisiae deletion strains, locus YMR263W, strain SAP30, active compounds read low 1.02 | S. cerevisiae deletion strains, locus YMR307W, strain GAS1, active compounds read low 1.1 | S. cerevisiae deletion strains, locus YNL067W, strain RPL9B, active compounds read low 0.998 | S. cerevisiae deletion strains, locus YNL071W, strain lat1, active compounds read low 0.986 | S. cerevisiae deletion strains, locus YNL128W, strain TEP1, active compounds read low 0.985 | S. cerevisiae deletion strains, locus YNL153C, strain GIM3, active compounds read low 1 | S. cerevisiae deletion strains, locus YNL183C, strain NPR1, active compounds read low 0.982 | S. cerevisiae deletion strains, locus YNL209W, strain ssb2, active compounds read low 0.999 | S. cerevisiae deletion strains, locus YNL233W, strain BNI4, active compounds read low 1.02 | S. cerevisiae deletion strains, locus YNL248C, strain rpa49, active compounds read low 0.976 | S. cerevisiae deletion strains, locus YNL250W, strain rad50, active compounds read low 1.02 | S. cerevisiae deletion strains, locus YNL271C, strain bni1, active compounds read low 1.03 | S. cerevisiae deletion strains, locus YNL298W, strain CLA4, active compounds read low 1.02 | S. cerevisiae deletion strains, locus YNL307C, strain MCK1, active compounds read low 1.03 | S. cerevisiae deletion strains, locus YNL322C, strain KRE1 (second series), active compounds read low 0.991 | S. cerevisiae deletion strains, locus YNL322C, strain KRE1, active compounds read low 1.01 | S. cerevisiae deletion strains, locus YNR049C, strain mso1, active compounds read low 0.993 | S. cerevisiae deletion strains, locus YNR052C, strain pop2, active compounds read low 1.01 | S. cerevisiae deletion strains, locus YOL006C, strain TOP1, active compounds read low 1.07 | S. cerevisiae deletion strains, locus YOL012C, strain htz1 1.19 | S. cerevisiae deletion strains, locus YOL147C, strain pex11, active compounds read low 1.01 | S. cerevisiae deletion strains, locus YOR001W, strain rrp6, active compounds read low 0.968 | S. cerevisiae deletion strains, locus YOR061W, strain CKA2, active compounds read low 1.02 | S. cerevisiae deletion strains, locus YOR069W, strain VPS5, active compounds read low 1.01 | S. cerevisiae deletion strains, locus YOR070C, strain gyp1, active compounds read low 0.994 | S. cerevisiae deletion strains, locus YOR080W, strain dia2, active compounds read low 0.995 | S. cerevisiae deletion strains, locus YOR083W, strain WHI5, active compounds read low 1.03 | S. cerevisiae deletion strains, locus YOR106W, strain vam3, active compounds read low 0.998 | S. cerevisiae deletion strains, locus YOR136W, strain idh2, active compounds read low 1.02 | S. cerevisiae deletion strains, locus YOR144C, strain elg1, active compounds read low 1 | S. cerevisiae deletion strains, locus YOR184W, strain ser1, active compounds read low 1.08 | S. cerevisiae deletion strains, locus YOR231W, strain MKK1, active compounds read low 1 | S. cerevisiae deletion strains, locus YOR265W, strain rbl2, active compounds read low 1 | S. cerevisiae deletion strains, locus YOR270C, strain vph1, active compounds read low 0.956 | S. cerevisiae deletion strains, locus YOR290C, strain snf2, active compounds read low 1 | S. cerevisiae deletion strains, locus YOR316C, strain cot1, active compounds read low 1.01 | S. cerevisiae deletion strains, locus YPL051W, strain arl3, active compounds read low 1.02 | S. cerevisiae deletion strains, locus YPL055C, strain LGE1, active compounds read low 0.991 | S. cerevisiae deletion strains, locus YPL078C, strain atp4, active compounds read low 1 | S. cerevisiae deletion strains, locus YPL106C, strain sse1, active compounds read low 1.01 | S. cerevisiae deletion strains, locus YPL240C, strain hsp82, active compounds read low 0.997 | S. cerevisiae deletion strains, locus YPL241C, strain CIN2, active compounds read low 1.01 | S. cerevisiae deletion strains, locus YPL256C, strain CLN2, active compounds read low 0.985 | S. cerevisiae deletion strains, locus YPR119W, strain clb2, active compounds read low 1 | S. cerevisiae deletion strains, locus YPR141C, strain kar3, active compounds read low 1.02 | S. cerevisiae deletion strains, locus YPR163C, strain tif3, active compounds read low 1.01 | S. cerevisiae deletion strains, locus YPR167C, strain met16, active compounds read low 1 | S. cerevisiae deletion strains, strain wtn01, active compounds read low 0.992 | S. cerevisiae strains, strain wild type, active compounds read low 1.02
